TEAD-YAP block: TEAD-YAP interaction inhibition; HEK-TIYL cells, TEAD-Gal4/YAP UAS-luciferase luminescence; inhibition, % at 9.12 µM; hit rate 1.4% among 640,000; in the data active = inhibition above about 32%;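 note: 0% = median of test compound wells and 100% = reference inhibitor wells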
FBW7 act: human FBW7 E3 ligase activation, primary screen; Q969H0; AlphaScreen FBW7–phospho-cyclin E peptide binding, activator screen; normalized activity (activation), % at 26.1 µM; hit rate 0.13% among 650,000; AID 1259310; in the data active = normalized activity above about 1.9%;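 note: purified mutant Fbw7 with reduced substrate affinity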
MITF inh: inhibitors of human MITF; AID 1259374; inhibition, % at 2.6 µM; AlphaScreen MITF homodimerization, bead proximity signal; hit rate 0.91% among 650,000; O75030; in the data active = inhibition above about 50%;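 note: 0% = vehicle wells with protein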
Target sequence (O75030 whole entry, looked up): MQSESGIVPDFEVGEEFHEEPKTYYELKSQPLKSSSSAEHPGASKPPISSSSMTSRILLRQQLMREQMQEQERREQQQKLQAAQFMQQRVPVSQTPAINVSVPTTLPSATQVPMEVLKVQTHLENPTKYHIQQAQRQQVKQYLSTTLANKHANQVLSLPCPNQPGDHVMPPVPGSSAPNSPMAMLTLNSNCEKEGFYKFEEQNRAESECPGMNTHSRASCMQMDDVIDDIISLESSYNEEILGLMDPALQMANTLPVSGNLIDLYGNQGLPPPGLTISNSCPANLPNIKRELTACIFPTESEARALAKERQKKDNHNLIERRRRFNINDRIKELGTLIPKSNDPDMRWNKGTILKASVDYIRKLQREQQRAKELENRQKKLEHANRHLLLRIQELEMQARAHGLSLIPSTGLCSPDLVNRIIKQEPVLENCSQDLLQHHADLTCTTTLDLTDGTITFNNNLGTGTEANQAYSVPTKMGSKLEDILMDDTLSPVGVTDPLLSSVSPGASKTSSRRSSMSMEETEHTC
GPR151 activ: human GPR151 activation. Q8TDV0. PathHunter beta-arrestin GPR151 cells, luminescence. activation, % at 11.2 µM. hit rate 1% among 650,000; in the data active = activation above about 4.9%;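 note: 0% = median of compound wells and 100% = cells with positive control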
Starred values were filed as active, the others as inactive. In the library only some 3.5% were active in any assay of this set; here they are far more common.

SMILES	TEAD-YAP block	FBW7 act	MITF inh	GPR151 activ
O=C(O)/C=C/C(=O)Nc1ccc(Sc2ccc([N+](=O)[O-])cc2)cc1	-7.3	-0.1	0.1	3.3
O=Cc1c(NC(=O)Cc2ccccc2)sc2c1CCCC2	-12.3	2.0*	-17.6	-0.7
COc1cc(/C=C2/SC(=S)N(CCC(=O)O)C2=O)ccc1O	32.5*	-0.2	23.3	-6.5
N#Cc1ccc(Nc2nccc(-c3cncc(N4CCOCC4)c3)n2)cc1	3.2	-0.1	2.2	4.1
COc1ccccc1C(=O)Nc1nnc(-c2ccc(F)cc2)o1	-2.7	0.2	-0.1	0.7
COc1ccccc1CNC(=O)c1cc2c(=O)[nH]c3ccccc3c2n1C	-1.1	4.8*	-3.0	1.7
O=C(Nc1ccc(-c2nc3ccccc3o2)c(O)c1)c1cc2ccccc2oc1=O	2.2	-0.1	7.0	0.0
COc1cccc(-c2ccccc2NC(=O)C2CCN(CC3CC3)CC2)c1	-5.0	0.0	12.0	0.1
Cc1ncn(-c2ccc(Nc3nccc(Nc4ccccc4-c4ccn[nH]4)n3)cc2)n1	64.0*	-0.3	0.7	1.6
COC(=O)c1sc2ccccc2c1NC(=S)NC(=O)c1ccc(S(=O)(=O)N2CCCC2)cc1	5.3	1.4	17.9	-1.3
Cc1cc(C)n2nc(SCC(=O)Nc3ccccc3C(C)(C)C)nc2n1	-10.1	0.4	13.0	-0.6
CC(C)n1cnc2c(NCc3nc4ccccc4[nH]3)nc(N3CCC(N4CCOCC4)CC3)nc21	63.0*	0.1	9.3	0.0
CSc1ncccc1C(=O)Nc1ccc2c(C)cc(=O)oc2c1	-5.1	0.0	-6.1	1.3
COc1cc(/C=C2/C(=N)N3OC(C)=CC3=NC2=O)ccc1OCc1ccc2c(c1)OCO2	48.2*	0.0	12.5	-6.5
CCOc1cc(/C=C2\SC(=S)N(CCCC(=O)O)C2=O)ccc1O	82.3*	-0.3	13.4	-0.3
O=C(CSc1n[nH]c(/C=C/c2ccc(F)cc2)n1)Nc1cc(C(=O)O)cc([N+](=O)[O-])c1	68.9*	0.6	9.1	-6.4
COc1ccc(/C(C#N)=C/c2ccc3c(c2)OCO3)cc1OC	37.0*	1.3	18.4	-2.8
O=S(=O)(c1ccc2ccccc2c1)N1CCCc2ccccc21	55.1*	0.0	-6.6	0.3
O=C1C2CCCCC2C(=O)N1c1n[nH]c(Cc2ccccc2)n1 (configuration not stated)	-3.5	0.1	8.5	-1.3
O=C1CC(c2cccc(Cl)c2)Cc2nc(N3CCOCC3)ncc21 (configuration not stated)	0.0	0.1	-4.0	0.2
CCNc1nc(NCC)nc(Sc2ccc([N+](=O)[O-])cc2[N+](=O)[O-])n1	50.5*	0.0	0.9	-0.3
CC(C)Nc1c2ccccc2nc2ccccc12	73.5*	0.3	-5.2	0.9
COc1cc(-c2cnc3ccc(N[C@H](CO)C(C)C)nn23)ccc1O	93.2*	-0.5	-12.5	-0.4
CCOc1ccc(NC(=O)CN(c2ccccc2)S(C)(=O)=O)cc1	-6.5	0.1	3.3	-1.0
CC(=O)Nc1ccc(NC(=O)c2cc(C)nc3ccc(C)cc23)cc1	34.9*	-0.1	-9.0	1.3
SMILES	TEAD-YAP block	FBW7 act	MITF inh	GPR151 activ
CN1CCN(c2ccc(-c3ncc(C(=O)NCc4cccnc4)s3)cc2)CC1	-15.7	0.0	9.3	0.3
COc1ccc(C(=O)Nn2c(-c3ccccc3F)nc3ccccc3c2=O)c(OC)c1	2.5	0.0	11.2	0.3
Cc1ccc(-c2cnc3ccc(N[C@H](CO)C(C)C)nn23)cc1	16.6	0.0	-13.6	1.7
COc1cc(C)c(/C=C2/C(=O)NC(=O)N(Cc3ccco3)C2=O)cc1C(C)C	-4.7	-0.1	69.1*	-0.2
Clc1ccc(-c2csc3ncnc(Oc4ccc5ccccc5c4)c23)cc1	-10.5	0.0	6.3	-1.2
O=C(CSc1nnc2ccc(-c3ccccc3)nn12)NCc1ccccc1	41.2*	0.1	8.9	0.0
COc1cc(OC)c(OC)cc1CN(C)C1CCN(C)CC1	-4.5	-0.1	25.4	0.0
CSc1sccc1/C=N/Nc1ccc([N+](=O)[O-])cc1	-19.0	2.1*	11.3	-1.2
COc1ccc(C2=NN(C(=O)c3cc(OC)c(OC)c(OC)c3)C(c3ccc(F)cc3)C2)cc1OC (configuration not stated)	49.5*	-0.1	-7.5	0.8
COc1ccccc1CNc1nc(C)nc2sc(C)c(C)c12	46.0*	-0.1	0.5	1.9
Cc1nc(C(C)NC(=O)c2cc(COc3ccc(F)cc3F)on2)cs1 (configuration not stated)	-3.7	2.0*	9.2	0.3
Fc1cccc(Nc2ncnc3c2c(-c2ccccc2)cn3-c2ccccc2)c1	15.4	-0.1	-68.7	-0.4
CCS(=O)(=O)c1ncc(Cl)c(C(=O)Nc2cccc(C(F)(F)F)c2)n1	34.1*	-0.1	-1.9	-1.8
CC(=O)Nc1ccc(S(=O)(=O)N2c3ccc(F)cc3CCC2C)cc1 (configuration not stated)	46.2*	0.1	-0.3	4.2
COc1ccccc1Nc1nc2nonc2nc1Nc1ccc(C)c(Cl)c1	6.2	-0.5	-6.5	0.7
CC(C)OC(=O)c1c(NC(=O)c2ccc([N+](=O)[O-])cc2Cl)sc2c1CCCC2	-12.1	0.1	-3.5	-0.6
Cn1ncc2cc(Nc3nccc(-c4cncc(N5CCOCC5)c4)n3)ccc21	68.7*	-0.2	-0.1	0.2
CN(CCO)C1=CC(=[N+]2CCOCC2)CC(C)(C)C1	4.7	-0.1	-5.5	1.0
CN(C)CCOc1cc(-c2cn[nH]c2)cc2sc(C3COc4ccccc4C3)nc12 (configuration not stated)	4.4	-0.1	24.2	-1.2
Cc1ccc(/C=N/NC(=O)C2COc3ccccc3O2)c(O)c1 (configuration not stated)	53.2*	-0.1	-18.8	-0.9
Cn1c2ccncc2c2cc([N+](=O)[O-])ccc21	76.4*	-0.3	14.2	-1.6
CCNc1nc(NC(C)CC)nc(ON=C(C)C)n1 (configuration not stated)	35.9*	0.2	28.8	-0.2
CCOc1cccc(/C=C2\NC(=S)N(C)C2=O)c1O	-33.2	2.4*	-13.4	-1.6
COc1cc(Nc2cc(C)nc(Nc3cc(OC)c(OC)c(OC)c3)n2)cc(OC)c1OC	24.4	-0.2	-4.0	0.2
C=CCN1C(=O)/C(=C/c2c(OC)ccc3ccc(OC)cc23)C(=O)NC1=S	-10.3	-0.1	2.7	1.7
Cc1ccc(NC(=O)/C(C#N)=C/c2ccccc2O)cc1	49.2*	0.0	-15.5	1.6
